# Assay results as given in PubChem BioAssay (NCI).
# Several values for one entry are separate records, joined by “and”; a condition that tells them apart may be missing. Equal values may be shown once. Compounds without any hit were thinned out: in the full panel of roughly 79,000, 15% have a hit. Values without a mark were called inactive. Activity calls are given as the source filed them. Cut-off read from the data, not from the text of the source: active = growth inhibition above about 70%; inactive = the rest.
# How the values were obtained:
# [1] = NCI Yeast Anticancer Drug Screen. Data for the rad50 strain (AID 155);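 note: 0% = growth of vehicle-only cultures of the same strain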; conditions: S. cerevisiae rad50 strain growth inhibition, stronger effect = higher value; at 50.0 µM unless noted
# How it was run: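 Compounds were tested on a yeast strain with an engineered DNA damage repair alteration; the reported value is growth inhibition normalised to vehicle treatment.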
# [2] = NCI Yeast Anticancer Drug Screen. Data for the mec2-1 strain (AID 157); conditions: S. cerevisiae mec2-1 strain, stronger effect = higher value; at 50.0 µM unless noted
# How it was run: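 Cells of the genetically defined mec2-1 yeast strain are incubated with test compound. Inhibition of growth is calculated against vehicle-treated controls.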
# [3] = NCI Yeast Anticancer Drug Screen. Data for the sgs1 mgt1 strain (AID 161);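 note: 0% = growth of cultures given vehicle only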; conditions: S. cerevisiae sgs1 mgt1 strain, stronger effect = higher value; at 50.0 µM unless noted
# How it was run: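 Genetically altered yeast, compound exposure, growth inhibition relative to vehicle.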
# [4] = NCI Yeast Anticancer Drug Screen. Data for the cln2 rad14 strain (AID 165);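 note: 0% = growth equal to vehicle treated cultures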; conditions: S. cerevisiae cln2 rad14 strain, stronger effect = higher value; at 50.0 µM unless noted
# How it was run: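 The screen exposed genetically defined yeast (cln2 rad14) to test compounds and scored growth inhibition relative to vehicle-treated controls.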
# [5] = NCI Yeast Anticancer Drug Screen. Data for the bub3 strain (AID 167); conditions: S. cerevisiae bub3 mutant strain, stronger effect = higher value; at 50.0 µM unless noted
# How it was run: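 Growth of a checkpoint-deficient yeast mutant is measured after compound exposure. Values represent inhibition relative to vehicle.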
# [6] = NCI Yeast Anticancer Drug Screen. Data for the mlh1 rad18 strain (AID 175); conditions: S. cerevisiae mlh1 rad18 strain growth inhibition, stronger effect = higher value; at 50.0 µM unless noted
# How it was run: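 Compound-treated yeast growth, normalised to vehicle controls. Strain bears defined DNA repair mutations.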
Structure (SMILES),growth inhibition [1],growth inhibition [2],growth inhibition [3],growth inhibition [4],growth inhibition [5],growth inhibition [6]
Cc1cccc(C)c1NC(=O)CCc1nnc2s/c(=C\c3ccc(N(C)C)cc3)c(=O)n12,29.8%,30.1%,25.6%,0.15%,4.85%,10.3%
CCOC(=O)/C(Cc1cc[n+]([O-])cc1)=N/O,33.5%,27.3%,15.2%,13.5%,13.6%,20.5%
CC(C)OC(=O)Nc1ccc(O)cc1,10.8%,-6.7%,-2.45%,-19.4%,-3.45%,-5.7%
Fc1ccc2c(c1)SC1Oc3ccccc3-c3c1c-2nn3-c1ccccc1 (centres undefined),-5.45%,-7.45%,-17.4%,8.8%,-11.1%,-2.6%
COc1ccc(-c2nc(N)c3ncn(C4OC(CO)C(O)C4O)c3n2)cc1 (centres undefined),-13.2%,-23.9%,-7.15%,-12.2%,-27.1%,15.4%
CCOC(=O)c1c[nH]n(-c2ccccc2)c1=O,9.65%,-3.95%,-4.75%,-3.15%,-2.7%,12.6%
O=C1c2ccccc2CC(c2ccccc2)N1c1ccccc1 (centres undefined),51.1%,0.4%,31.4%,-22.4%,3.55%,32.1%
C=C1C(=O)OC2C3[C@@]4(C)O[C@H]4[C@H]4O[C@@]34[C@](C)(O)CC(OC(C)=O)[C@@H]12 (some centres undefined),-16.4%,-30.6%,-7.3%,-7.45%,-24.4%,-22.1%
CC1(O)CC(=O)c2c(cc3ccc(-c4c5c(c(O)c6c(O)cccc46)C(=O)CC(C)(O)C5)c(O)c3c2O)C1 (centres undefined),54.1%,48.1%,35.5%,23.8%,19.7%,9.95%
NC(=O)C(N)CC12CC3CC(CC(C3)C1)C2 (centres undefined),-6%,-18.2%,-10.6%,17.7%,10.7%,-4.7%
C=CCN1C(=O)CS/C1=N/NC(=O)C(O)(c1ccccc1)c1ccccc1,-19.6%,-47.7%,6.1%,-25.4%,-24.3%,-4.05%
O=C(N/N=C/c1ccc(Cl)cc1)c1cccc([N+](=O)[O-])c1,-1.5%,7.7%,-3.6%,4.25%,8.35%,-5.7%
CN(C)N=Nc1ccc(S(C)(=O)=O)cc1,4.9%,0.6%,1.5%,-22.1%,10.1%,8.1%
c1ccc(CNc2nnnc3ccccc23)cc1,-2.75%,-1.45%,-2.4%,-30.8%,-14.5%,2.2%
CCCCCCC(=O)C/C(CCC(=O)N(Cc1ccccc1)Cc1ccccc1)=N\Nc1ccc([N+](=O)[O-])cc1[N+](=O)[O-],12.8%,16.1%,-13.3%,27.4%,-11.4%,-20.5%
CC(C)(CN1CCCCC1)C(=O)CC(SCCN)c1ccc(Cl)cc1 (centres undefined),27.8%,0.65%,47.3%,31.2%,46.9%,23.8%
CC1(CO)C2CCC(CC2)C1CO (centres undefined),-3%,1.85%,-4.4%,-20.2%,-5.1%,2.5%
O=Nc1c(O)c2ccccc2[nH]c1=O,15.6%,33.6%,34.6%,24.9%,57.5%,30.4%
COc1ccccc1N=Nc1c(O)n(-c2ccccc2)c(=S)n(-c2ccccc2)c1=O,36.2%,-4.55%,26.8%,-9.3%,-2.85%,8.9%
Cc1c(SC(Cl)(Cl)Cl)cc([N+](=O)[O-])c(N(C)C)c1[N+](=O)[O-],13.5%,24.9%,34.6%,-43.9%,6.45%,10%

Structure (SMILES),growth inhibition [1],growth inhibition [2],growth inhibition [3],growth inhibition [4],growth inhibition [5],growth inhibition [6]
O=c1c2cc(O)ccc2n2nnc3ccc(NCCNCCO)c1c32,-18.4% and -10.8%,-16.3% and -12.1%,-35.1% and -8.7%,18.1% and 16.9%,8.3% and 1%,-4.7% and 3.1%
N=c1ccccn1CC(O)COc1ccc(Cl)cc1 (centres undefined),11.8%,-10.1%,-8.85%,-17.9%,-2.5%,-16.6%
O=c1c(O)c(-c2cc(O)c(O)c(O)c2)oc2cc(O)cc(O)c12,13.7%,-21.1%,7.55%,1.1%,14.5%,-8.55%
Cc1cccc(NC(=O)C(=O)C(C(=O)c2ccc3ccccc3c2)C2OC(=O)c3ccccc32)c1C (centres undefined),-3.95%,4.75%,13.5%,-59.5%,5.75%,-6.75%
Clc1ccc2c(c1)C(=P(c1ccccc1)(c1ccccc1)c1ccccc1)c1cc(Cl)cc(Cl)c1-2,83.7% (active),52.6%,66.8%,50.6%,39.3%,64.6%
COc1ccccc1-n1c(=O)c(N=Nc2ccc(C)cc2)c(O)n(-c2ccccc2C)c1=S,-34.8%,-10.5%,-17.9%,-44.1%,0%,-37.5%
CC(=O)Oc1ccc(CCC(=O)O)cc1,18.8%,12.6%,6.9%,57.9%,11.4%,20.9%
NNc1nc(N2CCCCC2)c2[nH]cnc2n1,1.1%,-7.65%,-5.6%,0.1%,11.8%,4.95%
O=C(/C=C\c1ccc(Cl)c(Cl)c1)/C=C/c1ccc(Cl)c(Cl)c1,25.5%,4.75%,26.4%,9.55%,39%,16.6%
OC1c2ccccc2C2c3ccccc3C1C2Cl (centres undefined),43.8%,5.9%,25.8%,35.3%,-5.7%,39.8%
Nc1ncnc2c1ncn2C1OC(CO)C(NC(=O)C(N)Cc2ccccc2)C1O (centres undefined),7.2%,-4.7%,-2.8%,-32.3%,2.15%,-9.5%
OCC1OC(O)C(O)C(O)C1O (centres undefined),5.05% and 8.6%,1.75% and 15.1%,-0.95% and -5.85%,-19.4% and 16.8%,-4.1% and 2.1%,3.1% and 14.4%
NCCCOB(OCCCN)OCCCN,8.3%,-7.4%,-17.1%,-20.2%,-2.45%,-10.2%
CCCCCCCCCCCC[N+](C)([O-])CCCCCC[N+](C)([O-])CCCCCCCCCCCC (centres undefined),96.2% (active),98.7% (active),97.8% (active),96.5% (active),96.5% (active),97% (active)
CCCCn1cnc2c(SC)ncnc21,-8.1%,-23.9%,-18.4%,-0.35%,-32.8%,-3.65%
O=Cc1c2cnc(c1O)CSCc1ccc(cc1)CSC2,9.55%,8.45%,9.35%,-11.7%,-2.9%,23.5%
CC(COc1ccc(C(C)(C)C)cc1)OC=O (centres undefined),14.2%,3.2%,19.4%,-12.9%,16.1%,-6.4%
Nc1ccc(S(=O)(=O)CCCl)cc1,8.7%,0.95%,18.5%,22.2%,13.7%,11.6%
CS(C)=NC(=Nc1ccccc1)c1ccccc1,6.9%,9.6%,-12%,-26.4%,9.7%,2.05%
